CHX counter – Cycloheximide Counterscreen for Small Molecule Inhibitors of Shiga Toxin; cell reporter, cycloheximide protein synthesis inhibition counterscreen; max response, %; 300,000 tested, 12% active; in the data active means max response mostly above about 13%, no sharp cut-off; inactive means mostly below about 14%; further: read at 38.3 µM for the half of the compounds with a filed dose
VACV Venus inh – qHTS for Stage-Specific Inhibitors of Vaccinia Orthopoxvirus: Venus Reporter Primary qHTS. Vaccinia virus Venus reporter expression, fluorescence. Potency, µM (top dose mostly 36.5 µM), actives largely listed as inhibitors. 330,000 tested, 0.46% active. AID 720580, 2013; calls by dose curve; tested in A549 cells; further: nearly all actives have a fitted effect of over 30% in size
Shiga toxin inh – A qHTS for Small Molecule Inhibitors of Shiga Toxin. Vero cells, Shiga toxin protein synthesis inhibition reporter. inhibition, % at 38.7 µM. 290,000 tested, 9.2% active; in the data active means inhibition mostly above about 28%, no sharp cut-off; inactive means mostly below about 43%
Marburg entry inh – qHTS for inhibitors of binding or entry into cells for Marburg Virus; Potency, µM (titrated, usually from 37.8 µM), usual class: inhibitors; 300,000 tested, 1.8% active; Marburg virus pseudotyped entry inhibition, cell reporter; calls by dose curve; tested in HEK293 cells
Lassa entry inh – qHTS for Inhibitors of binding or entry into cells for Lassa Virus; 300,000 tested, 1.2% active; AID 540256, 2011; Potency, µM (series often up to 37.9 µM), actives largely listed as inhibitors; Lassa virus pseudotype entry inhibition, cell reporter; calls by dose curve; tested in HEK293 cells; further: nearly all actives have a fitted effect of over 50% in size
Vaccinia mCherry – qHTS for Stage-Specific Inhibitors of Vaccinia Orthopoxvirus: mCherry Reporter Primary qHTS. Potency, µM (top dose mostly 36.5 µM), hits mostly inhibitors. Vaccinia virus mCherry reporter infection, fluorescence. 310,000 tested, 0.63% active; calls by dose curve; tested in A549 cells; further: nearly all actives have a fitted effect of over 35% in size
A number is an active result; – = inactive; ? = inconclusive; · = not tested or not shown; [ ] = dose if it differs, or a comment. This is one part of a sample in which hits are shown more often than they occur.

SMILES	CHX counter	VACV Venus inh	Shiga toxin inh	Marburg entry inh	Lassa entry inh	Vaccinia mCherry
CC(=O)Nc1ccc(OCc2ccc(S(=O)(=O)Cc3ccccc3)cc2)cc1	–	–	–	·	·	–
Cc1ccc(N2CN=C3SCC(=O)N3C2)cc1C	22	·	–	·	·	·
CCc1cccc(C)c1NC(=O)COCc1cc(-c2ccc3c(c2)OCO3)on1	·	–	·	·	–	–
O=C(CSc1ncnc2nc[nH]c12)Nc1nnc(SCc2ccc(Cl)c(Cl)c2)s1	–	–	–	–	–	–
CCOC(=O)N/N=C(/c1ccccc1)C1CCCCC1	–	–	–	–	–	–
O=C(Nc1ccc(Cn2cccn2)cc1)c1ccc(COc2ccc(Br)cc2)cc1	–	–	–	–	–	–
CCOc1ccc(CNCc2cccnc2)cc1	–	·	–	–	–	·
COc1ccccc1NC(=O)/C(=N/OCc1ccc(C#N)cc1)C(C)=O	–	–	–	?	–	–
COc1ccc2nc(/C=N/NC(=O)CCNC(=O)OC(C)(C)C)ccc2c1	35	–	62	–	–	–
O=C(COc1ccc(Cl)cc1Cl)NCc1ccco1	29	–	126	–	?	–
CCC(SC1=Nc2ccccc2C2=NC(CC(C)C)C(=O)N12)C(=O)Nc1ccc2c(c1)OCO2 (centres undefined)	23.0	–	40.3	?	–	–
O=C(CCCC(=O)N1CCCC1)N1CCCC1	–	–	27	?	–	–
CC(C)[C@H](NC(=O)OCc1ccccc1)C(=O)N[C@H](C=O)Cc1ccccc1	·	–	·	0.651µM	–	–
CC(C)(C)C(=O)/C(=C/c1ccncc1)n1cncn1	–	·	–	4.11µM	10.3µM	·
CS(=O)(=O)N1Cc2cc(C(=O)NCC3CCCCC3)nc(-c3cccc(-c4cccnc4)c3)c2[C@H]1CCO	·	–	·	·	·	–
COc1ccc(C(=O)Nn2c(SCC(=O)NCC3CCCO3)nc3ccccc3c2=O)cc1 (centres undefined)	–	·	–	?	7.3µM	·
CC(=O)c1ccc(OCC(=O)Nc2ccc3nc(C)sc3c2)cc1	–	–	–	–	–	–
CCC1CN(CCNC(=O)c2cccc(C(=O)OC)c2)Cc2cc(OC)ccc2O1 (centres undefined)	·	–	·	·	·	–
CSc1nc(-c2ccccc2)nc(N2CCOCC2)c1C(C)=O	–	–	–	?	–	–
COc1ccc(C2(O)CC3CCC(C2)N3c2nc(C)cc(C)c2C#N)cc1 (centres undefined)	–	–	–	–	–	?
Cc1ccc(OCc2cc(C(=O)Nc3ccccc3)oc2C)cc1	51	–	85	–	–	–[1.46 µM]
CC(C)C[C@H]1COCCS(=O)(=O)N1Cc1cccc(F)c1	·	–	·	·	·	–
CC(CC(=O)Nc1nc2ccccc2[nH]1)c1ccccc1 (centres undefined)	46	?	84	?	?	·
COc1ccc(-c2nnc(SCC(=O)c3ccc(C)o3)o2)cc1	13	?	–	?	?	28µM
N#C/C(=C\c1c[nH]c2ccccc12)C(N)=O	9.0	–	–	·	·	–
SMILES	CHX counter	VACV Venus inh	Shiga toxin inh	Marburg entry inh	Lassa entry inh	Vaccinia mCherry
CCCNC(=O)COc1ncnc2sccc12	–	–	–	–	?	–
O=C(Nc1nnc(C23CC4CC(CC(C4)C2)C3)s1)c1ccco1	35	–	53	–	?	–
O=C(NC(=S)NC1CCCCC1)c1ccccc1	48	–	99	–	?	–
Cn1nnc(NC(=O)c2ccc(C(C)(C)C)cc2)n1	46	–	45	–	–	–
O=C(COC(=O)CNC(=O)c1ccc(Cl)cc1Cl)NCC1CCCO1 (centres undefined)	·	–	·	–	–	–
CC[n+]1c(/C=C/C=C/N(C(C)=O)c2ccccc2)sc2ccccc21	–	–	–	?	–	·
Cc1ccc(C(=O)CC(=O)c2ccc(C(C)(C)C)cc2)cc1	–	·	–	·	·	·
COc1cccc2sc(N3CCN(C(=O)c4ccc([N+](=O)[O-])o4)CC3)nc12	·	13µM	·	–	?	8.9µM
CN1CCc2c(sc(NC(=O)C3COc4ccccc4O3)c2C(N)=O)C1 (centres undefined)	22.2	–	–	–	?	–
Cc1cccc(NC(=O)c2onc3c2CCCC3)n1	33	–	–	1.3µM	?	–

From PubChem BioAssay
